Experimental data from PubChem BioAssay AID1159580 (chemical genetic matrix, 2015).
Several values for one entry are separate records, joined by “and”; a condition that tells them apart may be missing. Identical values can stand only once. About 2,000 (36%) of roughly 5,500 compounds were called active. Not shown: some 18% with an inconclusive outcome. Rule as the data show it: active = normalized growth mostly below about 0.91 (no sharp cut-off); inconclusive = no clear call, values can overlap the other calls; inactive = mostly above about 0.92. The list shows a part of the results.

Test: chemical genetic growth profiling, strain panel (AID 1159580);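 also: tested at 20 µM; growth read once vehicle control cultures reached saturation at 30 °C; 1 = growth at the plate median or of vehicle wells; lower values mean less growth of the strain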
Conditions: S. cerevisiae deletion strains, growth OD

Measured: normalized growth

COc1cccc2c1cc([N+](=O)[O-])c1c(C(=O)O)cc3c(c12)OCO3
inactive: locus YAL021C, strain ccr4, hits give low values 1.01 | locus YAL026C, strain drs2, hits give low values 1.02 | locus YAL030W, strain snc1, hits give low values 1.02 | locus YBL061C, strain skt5, hits give low values 1.02 | locus YBR009C, strain hhf1, hits give low values 1.03 | locus YBR021W, strain FUR4, hits give low values 0.991 | locus YBR023C, strain chs3, hits give low values 1.02 | locus YBR171W, strain sec66, hits give low values 1.05 | locus YBR229C, strain ROT2, hits give low values 1.01 | locus YBR231C, strain swc5, hits give low values 1.03 | locus YBR279W, strain paf1, hits give low values 1.02 | locus YCL011C, strain gbp2, hits give low values 1.03 | locus YCL016C, strain dcc1, hits give low values 1.02 | locus YCL029C, strain bik1, hits give low values 1.02 | locus YCL061C, strain MRC1, hits give low values 1.02 | locus YCL069W, strain vba3, hits give low values 1.02 | locus YCR088W, strain abp1, hits give low values 1.02 | locus YDL005C, strain med2, hits give low values 1.04 | locus YDL035C, strain GPR1, hits give low values 1.01 | locus YDL040C, strain nat1, hits give low values 1 | locus YDL074C, strain BRE1, hits give low values 1.04 | locus YDL101C, strain DUN1, hits give low values 1.03 | locus YDL134C, strain PPH21, hits give low values 1.01 | locus YDL185W, strain tfp1, hits give low values 1 | locus YDL192W, strain arf1, hits give low values 1.04 | locus YDR001C, strain nth1, hits give low values 1.02 | locus YDR069C, strain doa4, hits give low values 1.02 | locus YDR101C, strain arx1, hits give low values 1.03 | locus YDR137W, strain rgp1, hits give low values 1.03 | locus YDR150W, strain NUM1, hits give low values 1.02 | locus YDR159W, strain sac3, hits give low values 1.04 | locus YDR162C, strain NBP2, hits give low values 1.03 | locus YDR195W, strain ref2 1 | locus YDR297W, strain sur2, hits give low values 1.03 | locus YDR318W, strain mcm21, hits give low values 1.02 | locus YDR334W, strain swr1, hits give low values 1.02 | locus YDR335W, strain msn5, hits give low values 1.02 | locus YDR388W, hits give low values 1.02 | locus YDR392W, strain spt3, hits give low values 0.971 | locus YDR502C, strain sam2, hits give low values 1.01 | locus YEL003W, strain gim4, hits give low values 1.03 | locus YEL037C, strain rad23, hits give low values 1.02 | locus YEL061C, strain CIN8 (second series), hits give low values 1.02 | locus YEL061C, strain CIN8, hits give low values 1.01 | locus YER015W, strain faa2, hits give low values 1.02 | locus YER016W, strain bim1, hits give low values 1.02 | locus YER110C, hits give low values 1.01 | locus YER111C, strain swi4, hits give low values 1.03 | locus YER155C, strain BEM2 (second series), hits give low values 1.03 | locus YER155C, strain BEM2, hits give low values 1.01 | locus YER167W, strain BCK2, hits give low values 0.999 | locus YFR010W, strain ubp6, hits give low values 1.02 | locus YGL078C, strain dbp3, hits give low values 0.997 | locus YGL086W, strain mad1, hits give low values 1.03 | locus YGL167C, strain pmr1, hits give low values 1.04 | locus YGL173C, strain kem1, hits give low values 1.04 | locus YGL227W, strain vid30, hits give low values 1.02 | locus YGL240W, strain doc1, hits give low values 1.03 | locus YGL248W, strain PDE1, hits give low values 1.01 | locus YGL253W, strain hxk2, hits give low values 1.01 | locus YGR135W, strain pre9, hits give low values 0.994 | locus YGR229C, strain SMI1, hits give low values 1.02 | locus YGR252W, strain gcn5, hits give low values 0.906 | locus YHR013C, strain ard1, hits give low values 1.02 | locus YHR027C, strain rpn1, hits give low values 1.02 | locus YHR030C, strain SLT2, hits give low values 1.01 and 0.92 | locus YHR079C, strain IRE1 (second series), hits give low values 1.01 | locus YHR079C, strain IRE1, hits give low values 0.914 | locus YHR094C, strain hxt1, hits give low values 1.02 | locus YHR129C, strain ARP1, hits give low values 1.01 | locus YHR142W, strain chs7, hits give low values 1.01 | locus YHR200W, strain rpn10, hits give low values 1.02 | locus YIL066C, strain RNR3, hits give low values 1.02 | locus YIL073C, strain SPO22, hits give low values 1.03 | locus YIL125W, strain kgd1, hits give low values 0.995 | locus YIR030C, strain dcg1, hits give low values 1.02 | locus YJL092W, strain hpr5, hits give low values 1.02 | locus YJL095W, strain BCK1 (second series), hits give low values 1.01 | locus YJL095W, strain BCK1, hits give low values 1.04 and 0.987 | locus YJL115W, strain asf1, hits give low values 1.02 | locus YJL129C, strain trk1, hits give low values 1.03 | locus YJL134W, strain LCB3, hits give low values 1.02 | locus YJL154C, strain vps35, hits give low values 1.02 | locus YJL164C, strain tpk1, hits give low values 0.991 | locus YJL166W, strain qcr8, hits give low values 1.02 | locus YJL168C, strain set2, hits give low values 1.01 | locus YJL187C, strain SWE1 (second series), hits give low values 1.03 | locus YJL187C, strain SWE1, hits give low values 1.02 | locus YJR043C, strain POL32, hits give low values 1.01
